# In PubChem BioAssay (NCATS):
# The source made the active and inactive calls. The rule behind the calls is not given here.
# System: HIV-1 nucleocapsid protein NCp7 (binding to TG oligonucleotide)
# Experiment: HIV Nucleocapsid (AID 346);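 note: potency is for inhibitors that block NC binding and lower polarization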
# Settings: HIV-1 NC / fluorescein-TGTGTGTG probe, fluorescence polarization
# Description: NCGC Assay Overview: HIV-1 nucleocapsid protein (HIV-1 NC) is a small (6.5 kDa) basic zinc-finger protein which participates in packaging of viral genomic RNA. The spacing and metal-chelating residues (3 Cys, 1 His) of the Cys-X2-Cys-X4-His-X4-Cys Zn fingers are conserved among all known retroviruses (J. Med. Chem. 1998, 41, 1371-1381). HIV-1 NC was assayed for its binding to the consensus sequence single-stranded 5'-TGTGTGTG. […] High salt was included to increase the stringency of binding and inhibitor screen. Reducing agents and zinc were present to stabilize the nucleocapsid zinc-finger protein.
# NCGC Assay Protocol Summary: Buffer. Hepes pH 7.5, 250mM NaCl, 1uM ZnCl2. 0.004% polyethylene glycol 20000. TCEP (100 uM) and 2-Mercaptoethanol (5 mM), added fresh the day of the experiment. Reagents/Controls. 10 nM TG4xF only in columns 3 and 4 as negative control. 10 nM TG4xF/100 nM HIV-1 NC in columns 1, 2, 5-48. Titration of control compound NSC-13778 (from 20 mM, then 1:2) pin-transferred to column 2. Assay Steps. Two uL of reagents were dispensed to 1536-well Kalypsys black plates. The plates were centrifuged for 1 min at 1000 rpm. Compounds and controls (20 nL) were transferred via Kalypsys PinTool. The plates were incubated for 1 hr at room temperature, and then read on ViewLux (Perkin-Elmer). High-throughput CCD imager using fluorescein polarization filter set and 45 seconds exposure time.
# Potency is the fitted concentration of half-maximal effect.
row,Compound,Potency
1,c1ccc(Nc2ncncc2-c2ccc3c(c2)OCO3)cc1,> 20 µM (inactive)
2,CC(C)CN1CCC2(CC1)CCN(C(=O)c1cccn1C)CC2,> 20 µM (inactive)
3,CN(Cc1ccco1)c1ccnc(-c2cccc(C#N)c2)n1,> 20 µM (inactive)
4,Cn1cccc1C(=O)N1CCC2(CC1)CN(C(c1ccccc1)c1ccccc1)C2,> 20 µM (inactive)
5,Cc1cccc(CNc2cc(-c3ccoc3)ncn2)c1,> 20 µM (inactive)
6,CN(C)C(=O)c1ccc(-c2nccc(-n3ccnc3)n2)cc1,> 20 µM (inactive)
7,COCCn1c(=O)c(CCc2ccccc2)nc2cnc(N(C)C)nc21,> 20 µM (inactive)
8,CN(C)c1cc(-c2cccc(NS(C)(=O)=O)c2)ncn1,> 20 µM (inactive)
9,COc1ccc2[nH]cc(CCNc3ncnc4ccc(-c5ccc6c(c5)OCO6)cc34)c2c1,> 20 µM (inactive)
10,COc1ccccc1CN1CCC2(CC1)CCN(C(C)=O)CC2,> 20 µM (inactive)
11,Cc1noc(C)c1C(=O)N1CCC2(CCCN(C(=O)NC(C)C)C2)CC1,> 20 µM (inactive)
12,COCC(=O)N1CCC2(CCN(Cc3cc(C(F)(F)F)cc(C(F)(F)F)c3)CC2)CC1,> 20 µM (inactive)
13,CN(Cc1ccco1)c1ncncc1-c1cccnc1,> 20 µM (inactive)
14,CS(=O)(=O)Nc1cccc(-c2cncnc2Nc2ccc(F)cc2)c1,> 20 µM (inactive)
15,Cc1noc(C)c1C(=O)N1CCC[C@@]2(CCN(Cc3cc(C(F)(F)F)cc(C(F)(F)F)c3)C2)C1,> 20 µM (inactive)
16,COCCNc1ccnc(-c2ccccc2C(F)(F)F)n1,> 20 µM (inactive)
17,Cc1cccc(CNc2ncncc2-c2ccc3c(c2)OCO3)c1,> 20 µM (inactive)
18,CN1CCN(c2ncc3nc(-c4ccc(F)cc4)c(=O)n(C4CC4)c3n2)CC1,> 20 µM (inactive)
19,O=c1c(CCc2ccccc2)nc2cnc(N3CCOCC3)nc2n1CCc1ccccc1,> 20 µM (inactive)
20,COc1ccc(Oc2ncc3nc(C)c(=O)n(Cc4cccs4)c3n2)cc1,> 20 µM (inactive)

row,Compound,Potency
1,COc1ccc(-n2c(=O)cnc3cnc(N(C)C)nc32)cc1,> 20 µM (inactive)
2,c1cc(NC2CC2)nc(-c2ccoc2)n1,> 20 µM (inactive)
3,CN(C)C(=O)c1ccc(-c2ccc3ncnc(NCc4ccccc4)c3c2)cc1,> 20 µM (inactive)
4,O=C(c1cccc(F)c1)N1CCC2(CCCN(c3cccc(-c4ccccc4)c3)C2)CC1,> 20 µM (inactive)
5,Cc1cnc(CNc2nc(-c3ccccc3Cl)nc3ccccc23)cn1,> 20 µM (inactive)
6,Cc1nc2cnc(Oc3ccccc3)nc2n(Cc2cccs2)c1=O,> 4 µM (inactive)
7,COCCn1c(=O)c(-c2ccc(F)cc2)nc2cnc(OC)nc21,> 20 µM (inactive)
8,Cc1cccc(CNc2ccnc(-c3cccnc3)n2)c1,> 20 µM (inactive)
9,CN(C)C(=O)c1ccc(-c2ccc3ncnc(N4CCNCC4)c3c2)cc1,> 20 µM (inactive)
10,FC(F)(F)c1ccccc1-c1cncnc1NCc1cccs1,> 20 µM (inactive)
11,CN(Cc1ccco1)c1cc(-c2ccoc2)ncn1,> 20 µM (inactive)
12,Cc1noc(C)c1C(=O)N1CCC2(CCN(Cc3ccc(C#N)cc3)CC2)CC1,> 20 µM (inactive)
13,CCNc1ncc2nc(-c3cccs3)c(=O)n(CCC#N)c2n1,6.37 µM (active)
14,COc1ccc(NC(=O)N2CC[C@@]3(CCCNC3)C2)cc1,> 20 µM (inactive)
15,COc1ccc(C(=O)N2CCC3(CC2)CN(c2ncccn2)C3)cc1,> 20 µM (inactive)
16,COC(=O)N1CCC2(CC1)CN(c1cccc(-c3ccccc3)c1)C2,> 20 µM (inactive)
17,COc1ccc(-c2nc3cnc(N(C)C)nc3n(C)c2=O)cc1,> 4 µM (inactive)
18,COC(=O)N1CCC2(CCCN(C(c3ccccc3)c3ccccc3)C2)CC1,> 20 µM (inactive)
19,Cc1cnc(CNc2cc(-c3cccnc3)ncn2)cn1,> 20 µM (inactive)
20,COc1ccc2[nH]cc(CCNc3cc(-c4cccnc4)ncn3)c2c1,> 20 µM (inactive)
